Laboratory results published in PubChem BioAssay AID1851 (National Center for Advancing Translational Sciences (NCATS), 2009).
Hit rate of the full screen: of about 16,000 compounds, about 4,000 (25%) were called active. About 26% were inconclusive and are not listed. A selection follows. Unmarked numbers belong to inactive results. The call rests on the fitted dose curve; in most records, active means well fitted curve in the direction sought with a large enough effect; inconclusive means small, poorly fitted or top-dose-only effect, or effect the other way; inactive means no such curve, though single readings can be large or run the other way.

target: Cytochrome P450 2C9 (Homo sapiens) (UniProt P11712); assay: Cytochrome panel assay with activity outcomes; details: recombinant CYP, pro-luciferin dealkylation, luminescence, p450-cyp2c9; series mostly up to 57.1 µM
Sequence (P11712 whole entry, looked up): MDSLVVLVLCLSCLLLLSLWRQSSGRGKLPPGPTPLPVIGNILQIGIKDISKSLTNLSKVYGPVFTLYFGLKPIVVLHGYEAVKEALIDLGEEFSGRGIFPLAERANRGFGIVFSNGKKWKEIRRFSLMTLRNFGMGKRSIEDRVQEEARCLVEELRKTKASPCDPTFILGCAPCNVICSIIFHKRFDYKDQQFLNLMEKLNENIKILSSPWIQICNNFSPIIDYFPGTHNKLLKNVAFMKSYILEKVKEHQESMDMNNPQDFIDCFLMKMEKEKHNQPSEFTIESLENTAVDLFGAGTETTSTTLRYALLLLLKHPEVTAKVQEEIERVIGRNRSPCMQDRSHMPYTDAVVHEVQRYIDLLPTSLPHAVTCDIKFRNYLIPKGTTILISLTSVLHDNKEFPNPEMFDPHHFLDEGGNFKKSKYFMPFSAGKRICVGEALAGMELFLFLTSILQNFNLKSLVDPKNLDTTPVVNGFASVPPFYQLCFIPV
On the % scale 0 is the no-effect control and ±100 the full control effect.

Structure (SMILES) | AC50 | activity, negative = inhibition
O=c1cnc2cnc(Oc3ccccc3)nc2n1Cc1cccs1 | 25.1 µM (active) | 
CN(C)c1ncnc2ccc(-c3ccccc3C#N)cc12 |  | -7.24% [at 2.29 µM]
COc1ccc(C(=O)N2CCC3(CC2)CN(Cc2ccc(C#N)cc2)C3)cc1 | inactive | 
C[C@H](c1ccccc1)N1C(=O)[C@H]2[C@@H]3[C@H](O)[C@H](O)CC(=O)[C@H]3CC[C@H]2C1=O |  | 20% [at 11.4 µM]
CCCCN=c1sc(C(=O)OC)cc(=O)n1CCCC | inactive | 
COC(=O)c1ccc(CSc2nc3cc(Cl)ccc3s2)o1 | 3.55 µM (active) | 
O=C(NCCCN1CCCC1=O)Nc1ccc(F)c(Cl)c1 | inactive | 
COc1ccccc1CN1CCCC2(CCN(C(=O)c3ccco3)CC2)C1 | inactive | 
CCN1CCC[C@H]1CNC(=O)c1c(OC)ccc(Br)c1OC | inactive | 
CCCN(CCC)CCCNC(=O)c1ccc2c(c1)N(CC)C(=O)c1ccccc1S2=O (stereo not drawn) | inactive | 
CC(C)CC(C(=O)OCC(=O)Nc1ncc(Cl)cc1Cl)N1C(=O)c2ccccc2C1=O (stereo not drawn) | 7.08 µM (active) | 
C/C(=N\NC(=S)Nc1cccc(C)c1)c1ccccc1 | 6.31 µM (active) | 
O=c1c(-c2ccc(Cl)cc2)nc2cnc(N3CCNCC3)nc2n1Cc1cccs1 | 20 µM (active) | 
CCC(=O)Nc1c2c(nc3c1CCC3)CCCC2 | inactive | 
CCNC(=O)CSc1nnc(C2CC2)n1-c1ccccc1 | inactive | 
Cc1cc(NS(=O)(=O)c2ccc(NC(=O)CN3C(=O)c4ccccc4C3=O)cc2)nc(C)n1 | inactive | 
Cc1nc2c(C(=O)NCc3ccc4c(c3)OCO4)c[nH]n2c(=O)c1Cc1ccccc1F | 0.501 µM (active) | 
Cc1ccc(C)c(C(=O)CN2C(=O)c3ccccc3S2(=O)=O)c1 | inactive | 
COc1cccc(CNc2ccc3nc(-c4ccc(N)cc4)c(OC)n3n2)c1 | inactive | 
CCOC(=O)N1CCC(NC(=O)CS(=O)(=O)Cc2nc(-c3cccc(OC)c3)oc2C)CC1 | 25.1 µM (active) | 
NCCCc1ccc2oc3ccccc3c2c1 |  | -10.6% [at 11.4 µM]
COc1ccc(C2CC(=O)c3cnc(Nc4cc(C)cc(C)c4)nc3C2)cc1 (stereo not drawn) | 10 µM (active) | 
CCCN1CCN(C(=O)CN2C(=O)CC(C)(C)S(=O)(=O)c3ccccc32)CC1 | inactive | 
Cc1ccccc1-n1nc2c(c1NC(=O)c1ccc(S(=O)(=O)N(C)C)cc1)CSC2 | 2.82 µM (active) | 
CSc1nc(C)c2c(n1)N(c1ccc(C(F)(F)F)cc1)CC2 | inactive | 
Cc1noc(C)c1-c1cncnc1N1CCN(C)CC1 |  | 15.2% [at 2.29 µM]
CC(=O)OC[C@@H]1O[C@@H](O/N=C2/C[C@@H](O)[C@@H](O)[C@@H]3[C@@H]4C(=O)N([C@@H](C)c5ccccc5)C(=O)[C@H]4CC[C@H]23)[C@H](OC(C)=O)[C@H](OC(C)=O)[C@@H]1OC(C)=O |  | 10.5% [at 11.4 µM]
Cc1ccc(S(=O)(=O)/C=C\C#N)cc1 | 12.6 µM (active) | 
